TR-FRET SRC-2 ct: TR-FRET artefact, counter-screen to PPARgamma/SRC-2 agonist assay | active compounds read high | TR-FRET ratio at 8 µM | actives 0.4% (n = 200,000)
PPARg SRC-2 ag: PPARgamma-driven SRC-2 recruitment agonism; AID 1032; PPARgamma LBD-SRC-2 recruitment, biochemical; actives 0.34% (n = 200,000); activation, % at 8 µM; in the data active means activation above about 22%;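 further: 0% = vehicle and 100% = reference agonist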
Target sequence (P37231 whole entry, looked up, the tested form may be a part): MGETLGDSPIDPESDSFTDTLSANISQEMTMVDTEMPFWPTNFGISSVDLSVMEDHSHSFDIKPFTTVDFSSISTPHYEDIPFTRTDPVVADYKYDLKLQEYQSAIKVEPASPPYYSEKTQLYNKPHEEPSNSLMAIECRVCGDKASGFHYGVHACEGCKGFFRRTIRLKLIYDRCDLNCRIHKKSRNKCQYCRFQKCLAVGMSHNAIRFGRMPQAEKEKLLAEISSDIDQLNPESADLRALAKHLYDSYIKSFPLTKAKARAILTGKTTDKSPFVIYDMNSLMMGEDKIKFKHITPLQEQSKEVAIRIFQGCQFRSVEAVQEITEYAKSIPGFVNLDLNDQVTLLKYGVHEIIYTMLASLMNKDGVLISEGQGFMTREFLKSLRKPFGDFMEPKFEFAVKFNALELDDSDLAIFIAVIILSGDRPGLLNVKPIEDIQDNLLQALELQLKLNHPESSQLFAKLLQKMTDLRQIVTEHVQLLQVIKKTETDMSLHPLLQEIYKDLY
PPARg SRC1 recr: promotes SRC-1 coactivator recruitment by human PPARgamma | actives 0.41% (n = 200,000) | PPARgamma-SRC-1 coactivator recruitment biochemical assay | activation, % at 8 µM; in the data active means activation above about 19%;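 further: 0% = DMSO and 100% = reference agonist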
SRC3 TRFRET art: flags TR-FRET format artefacts in PPARgamma SRC-3 recruitment agonist screen; TR-FRET artefact counter-screen, PPARgamma/SRC-3 format; active compounds read high; TR-FRET ratio at 8 µM; actives 0.39% (n = 99,000)
PPARg SRC3 recr: PPARgamma-driven SRC-3 recruitment agonism; activation, % at 8 µM; AID 731; actives 0.26% (n = 200,000); biochemical PPARgamma/SRC-3 coactivator recruitment assay; P37231; in the data active means activation above about 23%;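 further: 0% = DMSO and 100% = reference agonist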
SRC1 TRFRET art: TR-FRET artefact, counter-screen to PPARgamma/SRC-1 agonist assay. TR-FRET detection artefact counter-screen, emission ratio; active compounds read high. TR-FRET ratio at 8 µM. actives 0.34% (n = 99,000). AID 1051; in the data active means TR-FRET ratio above about 2300
An asterisk follows results filed as active; x = no result shown. Shown are actives, neighbours in structure and some others; about 0.9% of the full set was active somewhere. Unless noted, no stated cut-off is given here; in the data, active means TR-FRET ratio above about 2000; inactive means the rest.

SMILES | TR-FRET SRC-2 ct | PPARg SRC-2 ag | PPARg SRC1 recr | SRC3 TRFRET art | PPARg SRC3 recr | SRC1 TRFRET art
Cc1cc([N+](=O)[O-])ccc1N=Nc1c(N)[nH]n(-c2ccccc2)c1=O | 1291 | 3 | -2 | 1687 | 6 | 2323*
CCOC(=O)Cc1csc(NC(=O)c2csc(C)c2)n1 | 1419 | 14 | -2 | x | -3 | x
CC(C)(C)c1ccc(CN2N=C(/C=C/c3ccccc3)CCC2=O)cc1 | 1572 | 1 | 1 | 1439 | 0 | 1900
COc1cccc(-c2nc(-c3ccc(NC(=O)Cc4ccccc4OC)cc3)no2)c1 | 1985* | -5 | -2 | x | 0 | x
CCn1c(SCC(=O)NC2CCCCC2)nnc1-c1cccs1 | 1351 | -14 | -8 | x | 4 | x
CC(C)(C)NC(=O)CSc1nc(O)cc(=O)n1-c1ccccc1F | 1528 | -2 | 0 | x | 29* | x
Cc1cc(C)cc(-n2c(C)cc(/C=N/NC(=O)c3ccncc3)c2C)c1 | 1986* | 4 | 1 | 1610 | 1 | 2092
CSc1nsc(/C=C/Nc2ccc(F)cc2F)c1C#N | 1928 | 10 | 20 | 2047 | 5 | 2189
COc1ccc(N2CCN(C(=O)c3ccc(Cn4c(=S)[nH]c5ccc(N6CCOCC6)cc5c4=O)cc3)CC2)cc1 | 1719 | 0 | 4 | 1821 | 8 | 1727
CC(Nc1ccc(Cl)cc1)c1cc(Cl)ccc1O (configuration not stated) | 1301 | 4 | 1 | x | 7 | x
O=C(CSc1ccc(-c2ccccc2)nn1)c1cccs1 | 1579 | 7 | -3 | 1646 | 1 | 1739
Cn1ccnc1C(=O)c1cc(=O)c2ccccc2o1 | 1431 | 6 | 8 | x | -6 | x
COc1ccc(N2CC(NC(=O)N3CCc4ccccc43)CC2=O)cc1OC (configuration not stated) | 1696 | -3 | 1 | 1574 | 2 | 1870
O=C(N/N=C/c1ccc(O)cc1)c1csc2ccccc12 | 1408 | 1 | 46* | x | -1 | x
COc1ccc(C(=O)Nc2nc3c(s2)CCCC3)cc1S(=O)(=O)N1CCCc2ccccc21 | 1754 | 10 | 1 | 2089* | 5 | 2068
NC(=O)c1c(NC(=S)Nc2ccccc2)sc2c1CCCC2 | 1869 | 14 | 5 | 2002 | 7 | 2381*
O=C(C1=C[C@@H](c2ccc(Br)cc2)C[C@@H](OCCCCO)O1)N1CCN(Cc2ccc3c(c2)OCO3)CC1 | 1592 | 6 | 1 | 1729 | 31* | 1764
COc1ccccc1NC(=O)c1ccc(NC(=O)COC(=O)CC(NC(=O)c2ccccc2Cl)c2ccccc2)cc1 (configuration not stated) | 1476 | 10 | 1 | 1446 | 2 | 1722
COc1ccc(Nc2cnn(-c3nc4ccccc4s3)c(=O)c2Cl)cc1 | 1746 | 5 | 13 | 1521 | 8 | 2001
O=C(Cn1c(=S)[nH]c2ncccc2c1=O)NCCc1ccccc1 | 1713 | -2 | 7 | 1703 | 5 | 2328*
COc1ccc2c(c1)c(=O)oc1cc(O)ccc12 | 1582 | 5 | -2 | 1675 | 3 | 1714
CSc1nsc(/C=C/Nc2ccc(C(=O)O)cc2)c1C#N | 2141* | 16 | 18 | 2133* | 12 | 2461*
Cc1nc(N2CCCCC2)c2c(C)c(C(=O)Nc3cccc(C(F)(F)F)c3)sc2n1 | 1762 | 14 | 7 | 2057* | 12 | 2255
CC(=O)Nc1ccc(C(=O)Nc2nc(-c3ccccn3)cs2)cc1 | 1977* | 2 | 7 | 1655 | -1 | 1947
COCCNC(=S)N1CCc2cc(OC)c(OC)cc2C1c1cccs1 (configuration not stated) | 1611 | 6 | 3 | 1650 | 6 | 1756
SMILES | TR-FRET SRC-2 ct | PPARg SRC-2 ag | PPARg SRC1 recr | SRC3 TRFRET art | PPARg SRC3 recr | SRC1 TRFRET art
O=Cc1sc(N2CCOCC2)nc1-c1ccccc1 | 1731 | 4 | 2 | 2197* | 14 | 2073
CCOC(=O)c1ccc(NC(=O)CCc2nc(-c3ccc(C)cc3)no2)cc1 | 2077* | 35* | -2 | x | 8 | x
O=C(C1=C[C@@H](c2ccc(C(F)(F)F)cc2)C[C@@H](OCc2ccc(CO)cc2)O1)N1CCOCC1 | 1870 | 24* | 7 | 1614 | 1 | 1750
O=C(O)C1CCC(Cn2c(SCc3cc(=O)n4cc(Br)ccc4n3)nc3ccsc3c2=O)CC1 (configuration not stated) | 1816 | 5 | 11 | 2459* | 14 | 2198
Cc1ccc(NC(=O)CS(=O)CC(=O)Nc2ccc3c(c2)OCO3)cc1Cl (configuration not stated) | 1663 | -4 | 15 | x | 5 | x
Cc1cccc(N2C(S)=C(C#N)C(=O)NC2c2ccco2)c1 (configuration not stated) | 1620 | 8 | 11 | 1528 | 5 | 1809
Cc1ccc2oc(-c3ccc(NC(=O)c4ccncc4)cc3O)nc2c1 | 1588 | 14 | 14 | 1692 | -4 | 1908

Screening data as filed in PubChem BioAssay.
